Results: PubChem BioAssay (NCATS)
Inconclusive results are not listed. Active and inactive are the calls of the source. Calls come from the whole dose curve; as a rule, active = well fitted curve in the direction sought with a large enough effect; inconclusive = small, poorly fitted or top-dose-only effect, or another doubt; inactive = no such curve, though single readings can be large; an effect the other way counts as inactive or inconclusive.

How the values were obtained:
[1] = KB-3-1 P-gp reporter qHTS against the NCATS DSHEA and TCM libraries (AID 1919975); note: 0% is about no effect
Outline: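 Parental KB-3-1 cells, 500 cells/well, in DMEM with 10% FBS, exposed 72 h at 37 C to compounds in concentration-response. Viability read by CellTiter-Glo luminescence after 30 min at room temperature.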

[2] = qHTS Counterscreen for compound interference against the NCATS DSHEA and TCM libraries (AID 1919978); details: firefly luciferase detection reagent interference, luminescence;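 note: compounds preincubated with 1 µM D-luciferin or buffer before detection reagent; % of control where 0% means no effect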
Outline: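 Firefly luciferase detection reagent was added after compounds (19.5 nM–39.8 uM final) had been incubated 15 min at room temperature with 1 uM D-luciferin or with 100 mM phosphate buffer alone. Luminescence was read after 30 min at room temperature.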

[3] = Dual reporter qHTS for agonist of Pregnane X Receptor (hPXR) against the NCATS DSHEA and TCM libraries: Fluorescence readout (AID 1920058); note: 0% is about no effect
Outline: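 Viability readout (CellTiter-Fluor, 405/540 nm, 1 h) from agonist-mode PXR dual reporter in hPXR-Luc HepG2 cells. Substances ~24 h, 37 °C, 5% CO2; rifampicin reference, tetraoctyl ammonium bromide cytotoxic control.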

[4] = target: Nuclear receptor subfamily 1 group I member 2 (Homo sapiens) (UniProt O75469); assay: Dual reporter qHTS for antagonist of Pregnane X Receptor (hPXR) against the NCATS DSHEA and TCM libraries: Luminescence Readout (AID 1920060);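 note: HepG2 cells carrying hPXR luciferase reporter stimulated with rifampicin at 2 µM; 0% is about no effect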
Sequence of Nuclear receptor subfamily 1 group I member 2 (Homo sapiens) (O75469 whole entry, looked up): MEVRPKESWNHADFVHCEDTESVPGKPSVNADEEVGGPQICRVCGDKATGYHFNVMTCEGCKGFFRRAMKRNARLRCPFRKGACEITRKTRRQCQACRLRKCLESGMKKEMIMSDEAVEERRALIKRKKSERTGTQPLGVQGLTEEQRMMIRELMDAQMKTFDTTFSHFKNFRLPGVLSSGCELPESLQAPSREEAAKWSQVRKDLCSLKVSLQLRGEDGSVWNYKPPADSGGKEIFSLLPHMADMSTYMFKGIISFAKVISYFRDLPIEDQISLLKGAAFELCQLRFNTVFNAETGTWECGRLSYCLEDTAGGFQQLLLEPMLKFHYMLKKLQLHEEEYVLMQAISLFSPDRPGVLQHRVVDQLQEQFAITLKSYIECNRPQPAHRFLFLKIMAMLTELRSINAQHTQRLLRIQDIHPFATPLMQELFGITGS
Outline: (§1)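 Antagonist mode: rifampicin 2 uM final co-added with compounds to hPXR-LucHepG2 cells for 24 h at 37C. Viability by CellTiter-Fluor, Ex/Em 405/540 nm, 1 h; reporter by ONE-Glo luminescence.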

[5] = Dual reporter qHTS for antagonist of Pregnane X Receptor (hPXR) against the NCATS DSHEA and TCM libraries: Fluorescence Readout (AID 1920061); note: 0% is about no effect
Outline: as §1

[6] = target: Rap guanine nucleotide exchange factor 3 (Homo sapiens) (UniProt O95398); assay: Counterscreen qHTS for agonist of cAMP-regulated guanine nucleotide exchange factor 3 (EPAC1) (AID 1645889); note: nearly all actives have a fitted effect of over 40% in size; note: potency is the fitted concentration of half-maximal effect; for activation: % of control where 0% means no effect
Outline: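 Rap1B–BODIPY-GDP (250 nM) with 50 uM GDP; compounds pin-transferred to 9.74 nM–152 uM final (activator) or from 7.32 nM upwards (inhibitor). Fluorescence Ex/Em 480/540 nm read at 5 and 30 min, then after adding cAMP or buffer, at room temperature.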

ATS95 = assay: qHTS profiling for inhibitors of Plasmodium falciparum proliferation (AID 504749); note: nearly all actives have a fitted effect of over 60% in size; note: potency is the fitted concentration of half-maximal effect; details: P. falciparum in erythrocytes, SYBR Green DNA, 72 h; series mostly up to 28.7 µM
Outline: (§2)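 Each compound contacts P. falciparum-infected red blood cells for 72 h at 37 C; lysis buffer (Tris, EDTA, saponin, Triton X, SYBR Green I) is added and fluorescence measured next morning; values normalized to controls.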

CP260 = assay: as above; details: P. falciparum in erythrocytes, SYBR Green DNA, 72 h; series mostly up to 28.7 µM
Outline: as §2

CP262 = assay: as above; details: P. falciparum in erythrocytes, SYBR Green DNA, 72 h; series mostly up to 28.7 µM
Outline: as §2

CP265 = assay: as above; details: P. falciparum in erythrocytes, SYBR Green DNA, 72 h; series mostly up to 12.8 µM
Outline: as §2

CP286 = assay: as above; details: P. falciparum in erythrocytes, SYBR Green DNA, 72 h; series mostly up to 28.7 µM
Outline: as §2

CP297 = assay: as above; details: P. falciparum in erythrocytes, SYBR Green DNA, 72 h; series mostly up to 28.7 µM
Outline: as §2

CP335 = assay: as above; details: P. falciparum in erythrocytes, SYBR Green DNA, 72 h; series mostly up to 12.8 µM
Outline: as §2

DFO2036 = assay: as above; details: P. falciparum in erythrocytes, SYBR Green DNA, 72 h; series mostly up to 28.7 µM
Outline: as §2

ICS = assay: as above; details: P. falciparum in erythrocytes, SYBR Green DNA, 72 h; series mostly up to 28.7 µM
Outline: as §2

P94_40 = assay: as above; details: P. falciparum in erythrocytes, SYBR Green DNA, 72 h; series mostly up to 28.7 µM
Outline: as §2

TAB113 = assay: as above; details: P. falciparum in erythrocytes, SYBR Green DNA, 72 h; series mostly up to 28.7 µM
Outline: as §2

W2 = assay: as above; details: P. falciparum in erythrocytes, SYBR Green DNA, 72 h; series mostly up to 12.8 µM
Outline: as §2

CP192 = assay: as above; details: P. falciparum in erythrocytes, SYBR Green DNA, 72 h; series mostly up to 28.7 µM
Outline: as §2

CP203 = assay: as above; details: P. falciparum in erythrocytes, SYBR Green DNA, 72 h; series mostly up to 28.7 µM
Outline: as §2

COc1cc2c(cc1O)CC1c3c(cc(O)c(OC)c3-2)CCN1C (stereo not given)
inactive: outcome [1] | max response [2] 0.642% | outcome [3] | outcome [4] | outcome [5]

CC1=NCCc2c1[nH]c1cc(O)ccc21
active: Potency [6] 12.6 µM

O=C(OC1CCN(CCCl)CC1)C(c1ccccc1)c1ccccc1
inactive: activation [6] -1.7% [at 30.8 µM]

C[C@]12CC[C@H](O)CC1=CCC1C2CC[C@]2(C)C(=O)CC[C@@H]12 (stereo not given in full)
inactive: Potency (ATS95) | Potency (CP260) | Potency (CP262) | Potency (CP265) | Potency (CP286) | Potency (CP335) | Potency (DFO2036) | Potency (ICS) | Potency (P94_40) | Potency (TAB113) | Potency (W2)
active: Potency (CP297) 19 µM

COc1ccc2c(c1O)-c1c(OC)c(OC)cc3c1[C@H](C2)N(C)CC3
inactive: outcome [1] | max response [2] 1.18% | outcome [3] | outcome [4] | outcome [5]

C[N+]1([O-])[C@@H]2CC(OC(=O)[C@@H](CO)c3ccccc3)C[C@@H]1[C@H]1O[C@H]12 (stereo not given in full)
inactive: Potency (ATS95) | Potency (CP192) | Potency (CP203) | Potency (CP260) | Potency (CP262) | Potency (CP265) | Potency (CP286) | Potency (CP297) | Potency (CP335) | Potency (ICS) | Potency (P94_40) | Potency (TAB113) | Potency (W2)

ClC1=C(Cl)C2(Cl)C3C4CC(C5OC45)C3C1(Cl)C2(Cl)Cl (stereo not given)
inactive: Potency (CP192) | Potency (CP203) | Potency (DFO2036)
